PubChem BioAssay
Calls of active or inactive are those of the source. Unless noted, the rule behind the calls is not given here.

Assays:
[1] = resazurin metabolic signal in HepG2 cells – cell-based, resazurin fluorescence, 24 h, PK04 Diversity Set, profiling panel (AID 1172); conditions: HepG2 viability, higher = more signal; note: test concentration not given here
[2] = budding yeast growth changes without added modifier – OD600, strain BY4716, 24 h, basal condition, primary screen (AID 1173); conditions: S. cerevisiae BY4716 growth, OD600, 24 h; higher = more signal, called active from +8 up or from −8 down
[3] = viability profiling in MM1S myeloma cells – cell-based, resazurin fluorescence, basal, 24 h, PK04 Diversity Set, profiling panel (AID 1174); conditions: higher = more signal, called active from +8 up or from −8 down;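 note: MM1S multiple myeloma cell line; test concentration not given here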
[4] = biological target: Dihydroorotate dehydrogenase (quinone), mitochondrial (Plasmodium falciparum (isolate 3D7)) (UniProt Q08210); assay: inhibition of P. falciparum DHODH – biochemical, C-terminal His tag, absorbance 600 nm, primary screen (AID 1175); conditions: PfDHODH enzyme, DCIP absorbance 600 nm; higher = more signal, called active from +8 up or from −8 down;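 note: recombinant parasite enzyme with a five histidine tag at its C terminus; test concentration not given here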
Chain of Dihydroorotate dehydrogenase (quinone), mitochondrial (Plasmodium falciparum (isolate 3D7)) (Q08210 whole entry, looked up): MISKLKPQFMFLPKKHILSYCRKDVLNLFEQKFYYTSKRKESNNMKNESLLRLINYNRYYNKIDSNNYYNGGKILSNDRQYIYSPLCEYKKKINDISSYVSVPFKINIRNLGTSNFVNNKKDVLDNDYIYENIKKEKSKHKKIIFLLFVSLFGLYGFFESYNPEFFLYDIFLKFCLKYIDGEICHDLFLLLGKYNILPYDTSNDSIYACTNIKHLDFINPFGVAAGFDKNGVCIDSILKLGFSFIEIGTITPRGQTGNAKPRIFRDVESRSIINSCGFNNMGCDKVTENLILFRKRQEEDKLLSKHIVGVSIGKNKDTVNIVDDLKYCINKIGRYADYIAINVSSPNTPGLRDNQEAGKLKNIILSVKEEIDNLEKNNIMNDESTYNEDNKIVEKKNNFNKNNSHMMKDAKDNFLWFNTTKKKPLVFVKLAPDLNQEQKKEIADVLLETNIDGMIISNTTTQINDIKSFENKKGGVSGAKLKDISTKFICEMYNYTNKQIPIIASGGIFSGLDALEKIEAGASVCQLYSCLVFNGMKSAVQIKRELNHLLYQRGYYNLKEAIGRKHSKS

[5] = inhibition of PAO1 biofilm formation – strain PAO1, LB-PBS medium, absorbance 600 nm, primary screen (AID 1176); note: test concentration not given here; conditions: P. aeruginosa PAO1 growth/biofilm, A600, 12 h; higher = more signal
[6] = growth modulation of vineyard yeast isolate – strain RM11-1a, OD600, basal, 24 h, primary screen (AID 1177);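 note: cultures grown under basal conditions with no added stressor; test concentration not given here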; conditions: S. cerevisiae RM11-1a growth, OD600, 24 h; higher = more signal, called active from +8 up or from −8 down
[7] = growth of efflux-deficient E. coli DRC39 – strain DRC39, OD650, 24 h, E. coli filamentation inducers, primary screen (AID 1178);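 note: growth measured as culture turbidity by optical density at 650 nm; test concentration not given here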; conditions: E. coli DRC39 acrAB, higher = more signal, called active from +8 up or from −8 down
[8] = growth of efflux-deficient E. coli DRC39 – strain DRC39, OD650, 48 h, E. coli filamentation inducers, primary screen (AID 1179);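 note: screen aims at cell division blockers that make cells filament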; conditions: E. coli DRC39 delta-acrAB growth, higher = more signal, called active from +8 up or from −8 down
[9] = viability profiling in RPMI8226 myeloma cells – cell-based, resazurin fluorescence, basal, 24 h, PK04 Diversity Set, profiling panel (AID 1180); conditions: higher = more signal;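 note: RPMI8826 multiple myeloma cell line at 5000 cells per well; test concentration not given here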
[10] = biological target: E3 ubiquitin-protein ligase XIAP (Homo sapiens) (UniProt P98170); assay: small molecules binding XIAP protein – biophysical, small-molecule microarray, fluorescence 635 nm, primary screen (AID 1181); conditions: higher = more signal;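 note: score merges 667 nm emission and signal to noise over triplicate slides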
Chain of E3 ubiquitin-protein ligase XIAP (Homo sapiens) (P98170 whole entry, looked up): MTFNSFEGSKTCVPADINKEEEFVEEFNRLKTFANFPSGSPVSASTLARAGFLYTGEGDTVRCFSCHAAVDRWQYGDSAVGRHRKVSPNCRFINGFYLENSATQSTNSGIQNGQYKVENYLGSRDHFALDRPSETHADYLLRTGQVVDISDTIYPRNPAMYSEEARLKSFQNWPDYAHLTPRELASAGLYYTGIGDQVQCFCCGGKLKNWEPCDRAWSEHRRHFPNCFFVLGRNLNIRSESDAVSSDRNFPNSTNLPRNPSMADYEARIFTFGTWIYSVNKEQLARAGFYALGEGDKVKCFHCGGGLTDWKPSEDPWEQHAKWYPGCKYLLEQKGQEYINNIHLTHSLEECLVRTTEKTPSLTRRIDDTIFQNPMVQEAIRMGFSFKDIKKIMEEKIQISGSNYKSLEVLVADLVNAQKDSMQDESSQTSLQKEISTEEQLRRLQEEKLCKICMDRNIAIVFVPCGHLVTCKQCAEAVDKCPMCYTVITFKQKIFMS

Structure (SMILES) | z-score [1] | z-score [2] | z-score [3] | composite z-score [4] | z-score [5] | z-score [6] | z-score [7] | z-score [8] | z-score [9] | composite z-score [10]
COc1ccc([Si](C)(C)[C@H]2[C@H](CCO)O[C@@]3(C(=O)N(Cc4ccccc4)c4ccc(N5C(=O)c6ccccc6Oc6ccccc65)cc43)[C@@H]2C)cc1 | -1.6 | 1.09 (inactive) | -4.24 (inactive) | 0.906 (inactive) | 2.38 (inactive) | 3.48 (inactive) | 0.0105 (inactive) | -0.615 (inactive) | -3.34 | -0.172
C=CCN1C(=O)[C@@]2(O[C@@H](CCO)[C@H]([Si](C)(C)c3ccc(OC)cc3)[C@H]2C)c2cc(N3CCOC3=O)ccc21 | -5.76 | 1.07 (inactive) | -8.77 (active) | 1.58 (inactive) | 0.519 (inactive) | 4.47 (inactive) | 0.891 (inactive) | 0.231 (inactive) | -6.2 | -0.0807
COCCOC(=O)N1C(=O)[C@@]2(c3cc(C#CCNC(N)=O)ccc31)[C@H](c1ccc(O)cc1)N1[C@H](c3ccccc3)[C@H](c3ccccc3)OC(=O)[C@H]1[C@@H]2C(N)=O | 1.18 | 0.282 (inactive) | -0.96 (inactive) | 0.329 (inactive) | 0.0568 (inactive) | 0.203 (inactive) | 0.507 (inactive) | 1.28 (inactive) | -0.938 | 0.0372
CC(C)C[C@@H]1NC(=O)[C@H]2C[C@@H](C(=O)NCCCCCN)[C@@H](c3cccc(OCCO)c3)N2C1=O | -0.604 | -0.122 (inactive) | -0.178 (inactive) | -1.36 (inactive) | -0.0491 (inactive) | -2.46 (inactive) | 1.06 (inactive) | 1.61 (inactive) | 0.138 | -0.198
CC(C)[Si]1(C(C)C)OCc2cc(-c3ccc(-c4ccc(Cl)c(Cl)c4)o3)nc(CCc3ccccc3)c21 | 0.822 | -3.49 (inactive) | -1.64 (inactive) | 0.393 (inactive) | 0.149 (inactive) | -0.302 (inactive) | 1.46 (inactive) | 0.643 (inactive) | -0.0096 | -0.185
CCOC(=O)C=Cc1cc(F)ccc1O | -0.338 | -12.6 (active) | -0.99 (inactive) | -1.09 (inactive) | -0.0727 (inactive) | -23.2 (active) | -1.01 (inactive) | -1.31 (inactive) | -0.935 | -0.196
C=C[C@@H](C)[C@@H](OC(=O)Nc1ccc(SC)cc1)c1ccc(OCCO)cc1 | 0.627 | -3.68 (inactive) | -0.682 (inactive) | 0.05 (inactive) | 0.119 (inactive) | 0.296 (inactive) | -0.68 (inactive) | -0.504 (inactive) | 0.0167 | 0.0879
COCCCNC(=O)[C@@]1(c2ccc([N+](=O)[O-])cc2)CC(=O)N(CC23CC4CC(CC(C4)C2)C3)[C@@H]1c1ccc(CO)cc1I | -2.61 | 1.02 (inactive) | -3.15 (inactive) | 1.11 (inactive) | 0.457 (inactive) | 2.43 (inactive) | -0.0284 (inactive) | -0.107 (inactive) | -3.52 | 0.144
C=C[C@@H](OC)[C@H](OC(=O)Nc1ccc(SC)cc1)c1ccc(OCCO)cc1 | -0.8 | -0.88 (inactive) | -0.415 (inactive) | -0.915 (inactive) | 0.838 (inactive) | 0.884 (inactive) | -0.967 (inactive) | -1.5 (inactive) | -0.306 | -0.0918
C=CCC(OC(C)=O)[C@@H]1[C@@H](N(Cc2ccc(-c3cccc(C(F)(F)F)c3)o2)C(=O)c2cccc3ccccc23)c2cc(OCCCO)ccc2N1C(=O)Cc1ccc(OC)cc1 (stereo not given in full) | 0.119 | -1.8 (inactive) | 0.0814 (inactive) | -0.349 (inactive) | -1.17 (inactive) | -0.0592 (inactive) | 1.11 (inactive) | 0.721 (inactive) | -0.189 | -0.102
CC=CC(O)C1C=CC2C(=O)NC(=O)C2N1Nc1ccccn1 (stereo not given) | -1.45 | 0.866 (inactive) | -0.949 (inactive) | 0.434 (inactive) | 0.667 (inactive) | 1.83 (inactive) | -0.837 (inactive) | 0.272 (inactive) | -0.349 | -0.031
COc1cccc(/C=C(\C#N)C(=O)Nc2c(C)n(C)n(-c3ccccc3)c2=O)c1 | 0.665 | -1.81 (inactive) | -1.82 (inactive) | -1.14 (inactive) | 0.792 (inactive) | -0.6 (inactive) | 0.575 (inactive) | 1.15 (inactive) | 0.191 | 0.0775
CC(=O)NCCCC[C@@H]1NC(=O)[C@@H]2C[C@H](C(=O)NCCCCCCN)[C@H](c3cccc(OCCO)c3)N2C1=O | -0.55 | -0.652 (inactive) | -0.152 (inactive) | 0.23 (inactive) | -0.0617 (inactive) | -0.158 (inactive) | -0.0095 (inactive) | 0.211 (inactive) | -0.257 | 0.0896
O=C(CS)NCCCCCCNC(=O)[C@@H]1C[C@@H]2C(=O)NCC(=O)N2[C@@H]1c1ccc(O)cc1 | 0.263 | -0.185 (inactive) | 0.426 (inactive) | -0.757 (inactive) | 0.171 (inactive) | -1.97 (inactive) | 0.858 (inactive) | 1.62 (inactive) | 0.0464 | -0.02
CN1C(=O)C2C=CC(C(O)c3cc(C(F)(F)F)cc(C(F)(F)F)c3)N(NC(=O)OC(C)(C)C)C2C1=O (stereo not given) | -0.725 | -0.752 (inactive) | -0.117 (inactive) | -0.251 (inactive) | -0.379 (inactive) | 0.215 (inactive) | -0.676 (inactive) | -1.22 (inactive) | 0.349 | 0.394
O=C1OCCC/C=C\[C@H]2OC34C=CCN(c5ccc6ccccc6c5)C(=O)[C@H]3N(CCCO)C(=O)[C@@H]4C12 (stereo not given in full) | -0.408 | 0.556 (inactive) | -0.104 (inactive) | -0.818 (inactive) | -0.636 (inactive) | -1.1 (inactive) | -0.0367 (inactive) | -0.0547 (inactive) | 0.375 | -0.332
CC(CO)N1C(=O)[C@@H]2[C@H]3C(=O)OCC=C[C@H]3OC23C=CCN(c2ccc(Cl)cc2)C(=O)[C@@H]13 (stereo not given in full) | 0.909 | -0.414 (inactive) | 0.675 (inactive) | -0.647 (inactive) | -0.897 (inactive) | 0.0289 (inactive) | 0.864 (inactive) | 0.734 (inactive) | 0.282 | -0.394
COC(=O)[C@@]1(Cc2ccc(OC)cc2)[C@H]2c3cc(C(=O)N4CCCC4)n(Cc4ccc(OC(F)(F)F)cc4)c3C[C@H]2CN1C(=O)c1ccccc1 | -0.0938 | 1.82 (inactive) | -1.43 (inactive) | -0.731 (inactive) | 0.343 (inactive) | 0.755 (inactive) | -0.0079 (inactive) | 0.513 (inactive) | -2.54 | 0.0479
COC(=O)C(CC#Cc1ccc2c(c1)[C@]1(C(=O)N2)[C@H](c2ccc(O)cc2)N2[C@H](c3ccccc3)[C@H](c3ccccc3)OC(=O)[C@H]2[C@@H]1C(=O)N1CCCCCCC1)C(=O)OC | -0.123 | 0.303 (inactive) | -0.961 (inactive) | -7.28 (inactive) | 1.6 (inactive) | 0.27 (inactive) | 0.196 (inactive) | -0.0767 (inactive) | -3.94 | 0.557
C=CCNC(=O)[C@H]1[C@@H]2C(=O)O[C@@H](c3ccccc3)[C@@H](c3ccccc3)N2[C@@H](c2ccc(OCCO)cc2)[C@]12C(=O)N(C(=O)OCCOC)c1ccc(C#Cc3ccc(OC)cc3)cc12 | -1.14 | 0.583 (inactive) | 0.476 (inactive) | -2.05 (inactive) | 2.11 (inactive) | 2.22 (inactive) | 1.07 (inactive) | 0.941 (inactive) | 0.637 | -0.0344
COC(=O)[C@@]1(Cc2ccc(OC)cc2)[C@H]2c3cc(C(=O)N4CCCC4)n(Cc4ccc(S(C)(=O)=O)cc4)c3C[C@H]2CN1C(=O)c1ccccc1 | -0.707 | 0.63 (inactive) | -0.389 (inactive) | -1.16 (inactive) | 0.122 (inactive) | 0.115 (inactive) | -0.867 (inactive) | -0.113 (inactive) | -0.84 | 0.721
COc1ccc([Si](C)(C)[C@H]2[C@H](CC(=O)N3Cc4ccccc4C[C@H]3CO)O[C@@]3(C(=O)N(Cc4ccc(N5C(=O)c6cccc7cccc5c67)cc4)c4ccccc43)[C@@H]2C)cc1 | 0.716 | 0.21 (inactive) | -2 (inactive) | -0.934 (inactive) | 1.13 (inactive) | 1.77 (inactive) | 0.929 (inactive) | 0.472 (inactive) | -0.737 | -0.063
COCC1=C2[C@@H](CCc3ccccc3)OB(O)C[C@@H]2[C@@H]2C(=O)N(C)C(=O)[C@@H]2C1 | -0.227 | -0.926 (inactive) | -0.439 (inactive) | -0.173 (inactive) | 0.294 (inactive) | 0.0903 (inactive) | -0.0919 (inactive) | 0.0253 (inactive) | -0.377 | 0.0512
C=C(CCCC)C(=O)CC[C@@H](OC(=O)c1cccnc1)c1ccc(OCCO)cc1 | -0.211 | -2.75 (inactive) | -1.43 (inactive) | -2.9 (inactive) | 0.543 (inactive) | -0.208 (inactive) | -0.566 (inactive) | -0.547 (inactive) | -2.52 | 0.0542
COCCOC(=O)N1C(=O)[C@@]2(c3cc(C#CC4=CCCCC4)ccc31)[C@H](c1ccc(O)cc1)N1[C@H](c3ccccc3)[C@H](c3ccccc3)OC(=O)[C@H]1[C@@H]2C(=O)NC[C@H](O)c1ccccc1 | -1.35 | 0.237 (inactive) | -2.48 (inactive) | -0.495 (inactive) | 1.29 (inactive) | 1.94 (inactive) | -0.396 (inactive) | 0.478 (inactive) | -2.55 | 0.0471
COCCOC(=O)N1C(=O)[C@@]2(c3cc(C#CCNC(N)=O)ccc31)[C@H](c1ccc(O)cc1)N1[C@H](c3ccccc3)[C@H](c3ccccc3)OC(=O)[C@H]1[C@@H]2C(=O)N1CCN(c2ncccn2)CC1 | 0.392 | 2.72 (inactive) | -0.441 (inactive) | -0.265 (inactive) | 2.81 (inactive) | 3.03 (inactive) | -0.123 (inactive) | 0.0896 (inactive) | -0.0784 | -0.205
